# From PubChem BioAssay (NCI)
# This is part of a sample that, as a whole, favours compounds with a hit. Of some 83,000 tested, about 20% had one in any assay.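 96-well plates, one dose, 48 hours. Percent growth reported; active if below 10.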 A number with no mark means an inactive call. Activity calls are given as the source filed them.
# System: TK-10 renal
# Experiment: NCI-60 one-dose screen, 48 h (100 = growth as untreated, 0 = no growth, -100 = all killed)
# Conditions: 10 µM unless noted
# Method: Growth inhibition of the TK-10 human tumor cell line is measured as a screen for anti-cancer activity. Cells are grown in 96 well plates and exposed to the test compound for 48 hours. Compounds are tested at a single concentration, which is 10^-5 M for most compounds. The reported endpoint is percent growth (GI% or GIPRCNT), where numbers from 0 - 100% represent growth inhibition, and numbers from -100% - 0 represent cell death. For example, a value of 40 represents 60% growth inhibition. A value of 0 means no net growth occurred over the course of the experiment. A value of -40 indicates 40% of cells at the beginning of the experiment died by the end of the experiment. A value of -100 means all cells are dead at the end of the experiment.
# NCI-60 Human Tumor Cell Lines Screen was performed using the standard one-dose NCI protocol, which is described in more detail at https://dtp.cancer.gov/discovery_development/nci-60/default.htm.
# Compounds with GIPRCNT values below 10 were considered active. Activity score was based on GIPRCNT using the following formula: […]
# Score is 0 for GIPRCNT values of 100 or above, 50 for GIPRCNT values of 0, and 100 for GIPRCNT values of -100.
row,Structure (SMILES),growth
1,CC(=O)c1nc(Nc2ccc(C)cc2)sc1C,120%
2,CCOc1ccccc1-c1cc(-c2cccs2)c(C#N)c(=O)[nH]1,110%
3,O=C1CCc2c(sc3[nH]c(=S)n(-c4ccc(OC(F)(F)F)cc4)c(=O)c23)C1,104%
4,Clc1cc(Cl)cc(Nc2ccc3cc(OCCCN4CCOCC4)ccc3n2)c1,47%
5,CCN(CC)S(=O)(=O)c1cccc(-c2ccc3c(NC(=O)C4CC4)n[nH]c3c2)c1,35.4% [6.25 µM]
6,CCN(CC)c1ccc2nc3c4ccccc4c(=NC(=O)c4ccccc4-c4c5ccc(N(CC)CC)cc5[o+]c5cc(N(CC)CC)ccc45)cc-3oc2c1,74.6%
7,COC(=O)[C@]12CC[C@@H](C)[C@H](C)[C@@H]1C1=CC[C@@H]3[C@@]4(C)C(C=O)=C[C@@](C)(COC(=O)c5ccco5)[C@@H]4C(=O)C[C@@]3(C)[C@]1(C)CC2,29.7%
8,Cc1cccc(Cc2cnc(NC(=O)/C=C/c3ccco3)s2)c1,52.8%
9,Cc1ccccc1NC(=O)N/C(N)=N/c1nc(C)c(C)s1,70.3%
10,CCCCCCCCCCCCCCCCCCOc1ccc(CC(=O)OCC[N+]2(C)CCCC2)cc1,98.4%
11,CCN(CC)CCN1C(=O)c2c(c(C)c3c(oc4cc(O)ccc43)c2C)C1=O,-92.3% (active)
12,NC(=S)N/N=C/Cc1ccccc1,107%
13,COc1ccc(-c2ccc3c(c2)sc2nc(-c4ccc(F)cc4)cn23)cc1,75.6%
14,NC1=NCc2nc3ccccc3c(=O)n2C1,106%
15,O=c1c2c3c(sc2n2c(-c4cc(-c5ccccc5)nn4-c4ccccc4)nnc2n1Cc1ccccc1)CCCC3,126%
16,COc1ccc(-c2nc(SCC(=O)Nc3nc(-c4ccccc4)cs3)[nH]c(=O)c2C#N)cc1,117%
17,COc1cc2ncn3c(=O)c4c5c(sc4nc3c2cc1OC)CCCC5,140%
18,Cc1ccc(C(=O)C2=C(O)C(=O)N(Cc3cccnc3)C2c2ccccc2F)o1 (stereo not given),104%
19,COc1cc(OC)cc(C2CC(=O)Nc3c2c(C)nn3-c2nc3ccccc3[nH]2)c1 (stereo not given),24.2%
20,Cc1ccc(N(C(=O)CCc2c[nH]c3ccccc23)[C@H](C(=O)Nc2ccc(Cl)cc2)c2cccc([N+](=O)[O-])c2)cc1,116%

row,Structure (SMILES),growth
1,COc1ccc(C(=O)COc2ccc(/C=C3\Oc4ccccc4C3=O)cc2)cc1,136%
2,C=CCn1c(C)nc2cc(Nc3nc(N4CCCC4)nc4ccccc34)ccc21,108%
3,O=C1Nc2ccccc2/C1=C/c1cn(C(=O)c2c(Cl)cccc2Cl)c2ccccc12,90.7%
4,O=C(c1ccccc1)c1c(/C=C/c2ccccc2)nc2ccccc2c1/C=C/c1ccc(Br)cc1,107%
5,COc1cc(C(=O)/C=C/c2c(-c3ccc(F)cc3)nc3sc(C)cn23)cc(OC)c1OC,52.2%
6,COc1ccc(C2C(c3nn[nH]n3)=C(N)Oc3c2ccc2ccccc32)cc1 (stereo not given),43.8%
7,C=CC(=O)Nc1cccc(Oc2nccc(Nc3nnc(C4CC4)s3)n2)c1,104%
8,CCCCn1c(=O)c2c(nc(NCCc3ccc(O)c(O)c3)n2CCC)n(CCCC)c1=O,85.8%
9,Cc1ccc(NS(=O)(=O)c2ccc3c(c2)C(=O)CC(c2ccc(C(=O)C(C)C)cc2)N3)cc1C (stereo not given),77.9%
10,COc1cc(C2CC(c3cc(OC)c(OCCCOc4ccc(-n5c(/C=C/c6ccccc6)nc6ccccc6c5=O)cc4)c(OC)c3)=NO2)cc(OC)c1OC (stereo not given),139%
11,C[C@@]1(CCC#N)[C@H]2CC[C@@H]3[C@H]4[C@H](C(=O)/C=C/c5cccnc5)CC[C@]4(C#N)CC[C@@]3(C)[C@]2(C)CC[C@H]1C(=O)/C=C/c1cccnc1,101%
12,COc1ccc(NC(=O)CSc2nc(C)c(C(C)=O)n2-c2ccc(Cl)cc2)cc1,125%
13,CCCCCCCCCCCCCCCCCC1=NCCN1CCOC1=C(Cl)C(=O)c2ccccc2C1=O,78.9%
14,Nc1cc2c3c(cccc3c1)C(=O)N(CCN1CCCC1)C2=O,105%
15,COc1ccccc1N1C(=O)/C(=C/C2=Cc3ccccc3OC2)SC1=S,84.3%
16,COc1cccc(-c2nn(-c3ccccc3)cc2-c2ccnc(NCCCNC(=O)c3ccccc3)c2)c1,60.7%
17,O=C(CSc1nnc(-c2ccc(NC(=O)c3cccnc3)cc2)o1)Nc1cccc(Br)c1,121%
18,Nc1n[nH]c(-c2cc(Cl)ccc2O)c1-c1ccccc1,106%
19,COc1ccc2oc3c(C)c4c(c(C)c3c2c1)C(=O)N(Cc1ccccc1)C4=O,120%
20,COc1ccc(C(=O)/C=C/c2c(C(F)(F)F)nc3sccn23)cc1OC,58.1%
